In PubChem BioAssay (EPA / NIEHS):
Calls of active or inactive are those of the source. How the source made its calls: active means hit-call score of the fitted dose curve at least 0.9, where 1 is the maximum; inactive means score below 0.9.

Molecular target: CCAAT/enhancer-binding protein beta (Homo sapiens) (UniProt P17676)
Experiment: ATG_C_EBP_CIS: Attagene CIS-FACTORIAL HepG2 Assay for human CCAAT/Enhancer Binding Protein (C/EBP) beta (AID 2282927)
Conditions: HepG2 Attagene cis-factorial transcription factor reporter; actives raise or lower the signal
Description: ATG_CIS is a cell-based, multiplexed-readout assay that uses HepG2, a human liver cell line, with measurements taken at 24 hours after chemical dosing in a 24-well plate.ATG_C_EBP_CIS is one of 52 assay component(s) measured or calculated from the ATG_CIS assay. It is designed to make measurements of mRNA induction, a form of inducible reporter, as detected with fluorescence intensity signals by Reverse transcription polymerase chain reaction (RT-PCR) and Capillary electrophoresis technology.Data from the assay component ATG_C_EBP_CIS was analyzed into 1 assay endpoint. This assay endpoint, ATG_C_EBP_CIS, was analyzed with bidirectional fitting relative to DMSO as the negative control and baseline of activity. Using a type of inducible reporter, measures of mRNA for gain or loss-of-signal activity can be used to understand the reporter gene at the transcription factor-level as they relate to the gene CEBPB. Furthermore, this assay endpoint can be referred to as a primary readout, because this assay has produced multiple assay endpoints where this one serves a reporter gene function. To generalize the intended target to other relatable targets, this assay endpoint is annotated to the dna binding intended target family, where the subfamily is basic leucine zipper.
Human liver HepG2 cells are transiently transfected with multiple reporter transcription units (MRTUs) in 6-well plates using FuGene 6 reagent (Roche; 3 ml FuGene/1 mg DNA). The MRTU constructs are regulated by a cis-regulating element (promoter). […] A major difference between the CIS and TRANS system is that in CIS activities of endogenous TFs are measured, whereas the TRANS assay evaluates changes in activities of exogenous, chimeric NR-Gal4 proteins. […] At the end of 24 hour incubation, total RNA was isolated using TriZol reagent (Invitrogen). The isolated RNA is then reverse-transcribed using oligo(dT) primer and Mo-MLV reverse transcriptase (Invitrogen) with DNAse I (Ambion) treatment for 30 min. The one-tenth of the produced cDNA was amplified by PCR using Taq DNA polymerase (Invitrogen) and two reporter sequence-specific primers. The PCR products were fluorescently labeled by primer extension with 6-arboxyfluorescein (6-FAM) 5'-labeled reporter sequence-specific primer (2 min at 95 C, 20 s at 68 C and 10 min at 72 C) and these products were digested with 5U of HpaI (New England Biolabs) for 2h at 37 C. The fragments were purified using Qiaquick PCR columns (Qiagen), analyzed on an ABI 3130xL genetic analyzer (Applied Biosystems) with peak positions identified by using a set of X-rhodamine (ROX)-labeled MapMarker1000 molecular weight standards (BioVentures). The raw capillary electrophoresis data was processed using Attagraph software (Attagene).

Chain of CCAAT/enhancer-binding protein beta (Homo sapiens) (P17676 whole entry, looked up): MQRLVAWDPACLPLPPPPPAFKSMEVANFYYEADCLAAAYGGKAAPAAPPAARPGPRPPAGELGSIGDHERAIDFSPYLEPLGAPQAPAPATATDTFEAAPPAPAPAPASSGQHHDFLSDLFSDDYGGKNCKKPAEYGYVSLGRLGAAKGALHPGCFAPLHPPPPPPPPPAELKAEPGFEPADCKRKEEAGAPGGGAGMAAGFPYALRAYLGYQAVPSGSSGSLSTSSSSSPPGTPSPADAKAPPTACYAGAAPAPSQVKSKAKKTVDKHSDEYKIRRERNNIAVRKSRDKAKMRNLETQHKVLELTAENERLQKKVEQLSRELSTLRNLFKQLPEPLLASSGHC

With Cc1cc(=O)[nH]c(C(C)C)n1 as the compound, how does the outcome read?
The outcome was “inactive”.

How did the outcome turn out when CC(=O)C=O was run?
Its outcome is “inactive”.

With C#CC(O)CCC (stereo not given) as the compound, how does the outcome read?
The outcome was “inactive”.

Which outcome does the source give for OCC(O)CC(F)(F)C(F)(F)C(F)(F)C(F)(F)C(F)(F)C(F)(F)C(F)(F)C(F)(F)F (stereo not given) here?
Its outcome is “inactive”.

CCOCOCC was tested. Which outcome did it give?
Its outcome is “inactive”.

For CC(C)=CCCC(C)O (stereo not given), which outcome is on record?
Its outcome is “inactive”.

With CCc1cccc(C)c1N(C(=O)C(=O)O)C(C)COC (stereo not given) as the compound, how does the outcome read?
The outcome was “inactive”.

For Cc1ccc(S(=O)(=O)C(I)I)cc1, which outcome is on record?
Its outcome is “inactive”.

How did the AC50 turn out when CCCCCCCCCc1ccc(OCCO)cc1 was run?
The AC50 was 4.25 µM (active).

How did the outcome turn out when OCCCC(F)(F)C(F)(F)C(F)(F)C(F)(F)C(F)(F)C(F)(F)C(F)(F)C(F)(F)F was run?
The outcome was “inactive”.

Which outcome does the source give for O=C=NCc1cccc(CN=C=O)c1 here?
Its outcome is “inactive”.

With CC1=CC2C3C=CC(C3)C2C1C (stereo not given) as the compound, how does the AC50 read?
Its AC50 is 100 µM (active).

How did the outcome turn out when O=S(=O)(O)CCC(F)(F)C(F)(F)C(F)(F)C(F)(F)F was run?
The outcome was “inactive”.

With O=C=Nc1cccc2c(N=C=O)cccc12 as the compound, how does the outcome read?
The outcome was “inactive”.

Cc1ccc(O)cn1 was tested. Which outcome did it give?
The outcome was “inactive”.

With CCOC(C=C(C)CCC=C(C)C)OCC as the compound, how does the outcome read?
The outcome was “inactive”.

How did the outcome turn out when Cc1ccc2c(c1)OCC(=O)CO2 was run?
Its outcome is “inactive”.

For O=C1c2c(O)ccc(Nc3ccc(CCO)cc3)c2C(=O)c2c([N+](=O)[O-])ccc(O)c21, which outcome is on record?
Its outcome is “inactive”.

Which outcome does the source give for N#CCCOCCC#N here?
Its outcome is “inactive”.

For O=C(O)CCC(F)(F)C(F)(F)C(F)(F)F, which outcome is on record?
Its outcome is “inactive”.

For CCN=c1cc2oc3cc(NCC)c(C)cc3c(-c3ccccc3C(=O)OCC)c-2cc1C, which outcome is on record?
Its outcome is “inactive”.

With O=S(=O)(O)CCC(F)(F)C(F)(F)C(F)(F)C(F)(F)C(F)(F)C(F)(F)C(F)(F)C(F)(F)F as the compound, how does the outcome read?
The outcome was “inactive”.

With CC(C)(C)c1cc(CCC(=O)OCC(COC(=O)CCc2cc(C(C)(C)C)c(O)c(C(C)(C)C)c2)(COC(=O)CCc2cc(C(C)(C)C)c(O)c(C(C)(C)C)c2)COC(=O)CCc2cc(C(C)(C)C)c(O)c(C(C)(C)C)c2)cc(C(C)(C)C)c1O as the compound, how does the outcome read?
The outcome was “inactive”.

Which outcome does the source give for O=C(O)C(F)(F)OC(F)(F)C(F)(F)OC(F)(F)C(F)(F)OC(F)(F)F here?
Its outcome is “inactive”.

CN(C(=O)C(F)(F)C(F)(F)C(F)(F)F)[Si](C)(C)C was tested. Which outcome did it give?
The outcome was “inactive”.

With CCN(CC)c1ccc2c(c1)Oc1cc(N(CC)CC)ccc1C21OC(=O)c2ccccc21 as the compound, how does the outcome read?
The outcome was “inactive”.

CO[Si](C)(CCC(F)(F)C(F)(F)C(F)(F)C(F)(F)C(F)(F)C(F)(F)F)OC was tested. Which outcome did it give?
Its outcome is “inactive”.

C=C(C)C(=O)OCC(F)(F)C(F)(F)C(F)(F)C(F)F was tested. Which outcome did it give?
Its outcome is “inactive”.

With CCCCC(CC)COC(=O)c1ccc(N(C)C)cc1 (stereo not given) as the compound, how does the outcome read?
The outcome was “inactive”.

How did the outcome turn out when Nc1cc([N+](=O)[O-])cc(Cl)c1O was run?
Its outcome is “inactive”.

For OC(O)C(F)(F)C(F)(F)F, which outcome is on record?
The outcome was “inactive”.

With CC(C)OC(=O)COc1ccc(Cl)cc1Cl as the compound, how does the outcome read?
The outcome was “inactive”.

With CCCCOC(=O)C(C)O (stereo not given) as the compound, how does the outcome read?
The outcome was “inactive”.

For CC(C)(C)c1cc(Cc2cc(C(C)(C)C)c(O)c(C(C)(C)C)c2)cc(C(C)(C)C)c1O, which outcome is on record?
Its outcome is “inactive”.

With O=C(F)C1(F)C(F)(F)C(F)(F)C(F)(F)C(F)(F)C1(F)F as the compound, how does the outcome read?
Its outcome is “inactive”.

For Cc1ccc([N+](=O)[O-])c(C)c1, which outcome is on record?
Its outcome is “inactive”.

Which outcome does the source give for O=S(=O)(OCC(F)(F)F)C(F)(F)C(F)(F)C(F)(F)C(F)(F)F here?
Its outcome is “inactive”.

Which outcome does the source give for CCc1ccc(C)nc1 here?
The outcome was “inactive”.

Which outcome does the source give for COCCC(=O)OC here?
Its outcome is “inactive”.

How did the outcome turn out when CCC(=O)OC(C)c1ccccc1 (stereo not given) was run?
The outcome was “inactive”.
